PubChem BioAssay (NCI)
Compounds without any hit were thinned out: in the full panel of roughly 83,000, 20% have a hit.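 The endpoint reported here, percent growth, reads 100 for growth as untreated, 0 for no net growth and -100 for all cells dead.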 A number with no mark means an inactive call. Active and inactive are the calls of the source. Rule for the calls: active = growth percent below 10; inactive = the rest.

System: ACHN renal
Assay: NCI-60 one-dose screen, 48 h (100 = growth as untreated, 0 = no growth, -100 = all killed)
Settings: 10 µM unless noted

| SMILES | growth |
| --- | --- |
| COC(=O)Cc1cc(COC(C)=O)ccc1C | 103% |
| Cc1ccc(/C=N/NC(N)=S)s1 | 103% |
| Cc1cc(=O)n(Nc2ccccc2)c(O)c1C#N | 104% |
| CN(C)c1ccc(O)c2c1CC1CC3C(N(C)C)C(=O)C(C(N)=O)=C(O)C3(O)C(=O)C1=C2O (configuration not stated) | 35.5% |
| C/C(=N\N=C(/C)c1cccc([N+](=O)[O-])c1)c1cccc([N+](=O)[O-])c1 | 99.4% |
| CC(=O)c1ccc(C)cc1 | 109% |
| O=C1Nc2ccccc2/C1=C\c1ccccc1O | 85.4% |
| CCOC(=O)Nc1nccs1 | 104% |
| CCNC(=O)Oc1ccc[nH]c1=O | 100% |
| Cc1nc(C)c(C(=O)O)cc1C(=O)O | 104% |
| CC(=O)OCC1OC(n2cnc3c(=S)nc(N)[nH]c32)C(OC(C)=O)C1OC(C)=O (configuration not stated) | 72.1% |
| CC(CO)(CO)C(=O)O | 103% |
| CCOC(=O)CNC | 91.1% |
| CC(c1ccccc1)N(C)C (configuration not stated) | 109% |
| COC1CC(OC(=O)c2ccc([N+](=O)[O-])cc2)C(COC(=O)c2ccc([N+](=O)[O-])cc2)O1 (configuration not stated) | 112% |
| Nc1cccc2cccc(O)c12 | 80% |
| CC(CCC#N)(CCC#N)C(=O)c1ccccc1 | 114% |
| O=[N+]([O-])c1c(Cl)ncnc1Cl | 94.8% |
| NS(=O)(=O)c1cc(=O)[nH]c(=O)[nH]1 | 104% |

| SMILES | growth |
| --- | --- |
| COc1ccc2c(Cl)cc(NC(=O)Nc3c(C)cccc3C)nc2c1 | 41.9% |
| CC(=O)c1cccc(O)c1 | 103% |
| Cc1nc(O)cc(=O)[nH]1 | 107% |
| Cc1ccc(C)c2c1CCC2=O | 102% |
| O=C(OC1CCCC1)c1ccccc1Cl | 104% |
| CC(C)c1ccc(C(=O)OCCCl)cc1 | 94.5% |
| CCCCNC(=O)c1ccc(OCC)cc1 | 109% |
| N#Cc1ccc(OC(=O)Nc2cc(Cl)cc(Cl)c2)cc1 | 0.368% [100 µM] (active) |
| CCOC(=O)C(C#N)=C1CCN(C)CC1 | 97.9% |
| COC(CCCl)c1ccc(Cl)cc1 (configuration not stated) | 88.9% |
| CCOc1ccc(C(=O)NCC(C)C)cc1 | 107% |
| COc1ccc(C2CCCCC2=O)cc1 (configuration not stated) | 98.7% |
| O=S(=O)(c1ccc(NC(=S)NCc2cccnc2)cc1)N1CCCCC1 | 86.9% |
| Cc1ccc(NC(=O)c2ccccc2Cl)cc1 | 103% |
| Nc1ccccc1SC1CC(=O)N(c2ccc(Cl)c(Cl)c2)C1=O (configuration not stated) | 108% |
| OCC1CCC(O)C(CO)N1 (configuration not stated) | 100% |
| CCCCCCCCNC(=O)C(C)C | 108% |
| N#C/C(=C\c1ccc2c(c1)OCO2)c1ccccc1 | 93.6% |
